Assay results: the supplement of paper PMC3545927
The list shows a part of the results. The hit rate among all sequences tested is not known here.

B1: HC1074 (peptide)
chain: CATAFVGAGLAGNASASA
B2: HC1224 (peptide)
chain: CAGVRLHRFAAGNASASA
B3: HC1395 (peptide)
chain: CAQKKVTFDRAGNASASA
B4: HC982 (peptide)
chain: CAKYIMTCMSAGNASASA
B5: HC689 (peptide)
chain: CAGEVQIVSTAGNASASA
B6: HC315 (peptide)
chain: CAYPGHITGHAGNASASA
B7: HC1283 (peptide)
chain: CAESENKVVIAGNASASA
B8: FS-1313 (peptide)
chain: CACQCRFFRSAGNASASA
B9: FS-911 (peptide)
chain: CAMEVLRKRSAGNASASA
B10: FS-118 (peptide)
chain: CACCCRRKRSAGNASASA
B11: FS-1172 (peptide)
chain: CATLERRKRSAGNASASA
B12: FS-998 (peptide)
chain: CAGKELRKRSAGNASASA
B13: FS-1028 (peptide)
chain: CALPIRRKRSAGNASASA
B14: HC1409 (peptide)
chain: CAKVKANLLSAGNASASA
B15: HC1809 (peptide)
chain: CADYMEECSQAGNASASA
B16: HC1722 (peptide)
chain: CAMEQCSQHLAGNASASA
B17: HC1181 (peptide)
chain: CANGTMRIVGAGNASASA
B18: HC145 (peptide)
chain: CAEVVTITWVAGNASASA
B19: HC750 (peptide)
chain: CAIFRAAVCTAGNASASA
B20: HC1370 (peptide)
chain: CACCSMSYSWAGNASASA
B21: FS-1570 (peptide)
chain: CASNGRRKRSAGNASASA
B22: FS-1423 (peptide)
chain: CATLARRKRSAGNASASA
B23: FS-925 (peptide)
chain: CADRHFRKRSAGNASASA
B24: FS-1119 (peptide)
chain: CAERRKRKRSAGNASASA
B25: HC144 (peptide)
chain: CAEVVTLTWVAGNASASA
B26: HC1415 (peptide)
chain: CACSLTPPHSAGNASASA
B27: HC1335 (peptide)
chain: CATRSFGSSSAGNASASA
B28: FS-100 (peptide)
chain: CATRSVRKRSAGNASASA
B29: FS-572 (peptide)
chain: CATSSSRKRSAGNASASA
B30: HC1508 (peptide)
chain: CAGYRRCRASAGNASASA
B31: HC1311 (peptide)
chain: CAWKKPDYEPAGNASASA
B32: FS-902 (peptide)
chain: CAYRHRKKRNAGNASASA
B33: HC163 (peptide)
chain: CAPKPQKKNKAGNASASA
B34: FS-674 (peptide)
chain: CAKKMRVWRDAGNASASA
B35: HC1322 (peptide)
chain: CAPVPPPRKKAGNASASA
B36: FS-2867 (peptide)
chain: CAKKKRMAMAAGNASASA
B37: HC166 (peptide)
chain: CANKRNTNRRAGNASASA
B38: FS-263 (peptide)
chain: CAKTTRKKRNAGNASASA
B39: HC165 (peptide)
chain: CAKKNKRNTNAGNASASA
B40: HC1449 (peptide)
chain: CAARLIVFPDAGNASASA
B41: HC164 (peptide)
chain: CAPQKKNKRNAGNASASA
B42: HC2012 (peptide)
chain: CAVECCSMSYAGNASASA
B43: HC352 (peptide)
chain: CAAETHVTGGAGNASASA

Molecular target: furin, P09958
Sequence (P09958 whole entry): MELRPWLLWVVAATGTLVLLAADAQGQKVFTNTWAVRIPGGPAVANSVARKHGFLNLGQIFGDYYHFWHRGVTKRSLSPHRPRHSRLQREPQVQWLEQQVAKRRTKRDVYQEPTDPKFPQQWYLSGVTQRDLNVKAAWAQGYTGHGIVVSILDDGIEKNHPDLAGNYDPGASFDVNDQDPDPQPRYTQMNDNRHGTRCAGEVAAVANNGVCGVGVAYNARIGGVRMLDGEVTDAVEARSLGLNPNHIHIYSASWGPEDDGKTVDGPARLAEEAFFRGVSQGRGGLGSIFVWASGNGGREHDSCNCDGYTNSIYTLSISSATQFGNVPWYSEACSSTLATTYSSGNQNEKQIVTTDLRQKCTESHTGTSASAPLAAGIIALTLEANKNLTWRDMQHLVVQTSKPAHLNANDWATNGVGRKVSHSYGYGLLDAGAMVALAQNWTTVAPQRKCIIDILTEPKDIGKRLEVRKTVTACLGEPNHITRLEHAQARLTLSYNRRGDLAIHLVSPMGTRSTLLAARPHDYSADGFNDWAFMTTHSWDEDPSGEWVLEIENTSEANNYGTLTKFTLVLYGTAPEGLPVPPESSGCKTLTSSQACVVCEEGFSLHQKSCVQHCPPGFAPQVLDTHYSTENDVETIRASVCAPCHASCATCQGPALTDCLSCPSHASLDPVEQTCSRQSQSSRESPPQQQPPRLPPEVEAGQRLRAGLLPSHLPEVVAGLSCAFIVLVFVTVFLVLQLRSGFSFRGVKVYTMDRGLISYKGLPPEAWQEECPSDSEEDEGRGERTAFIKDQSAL
Assay: furin cleavage Z-score vs untreated control; higher = more cleavage, active = 3.5 or more, inactive = 1 or less, 8 variable residues between constant flanks
Procedure, shortened: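 Reactions of 0.01 ml ran for 7.5, 15 or 30 min in 50 mM HEPES pH 7.5 with CaCl2 and NaCl, at 1:10 enzyme:substrate. In them, purified furin acted on bead-held 8-mer peptides fused to a cDNA oligonucleotide. The cleavage Z-score was obtained by lowess-adjusting log sequencing counts of released DNA against furin-free reactions and scaling by median absolute deviation.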

Sequence | furin cleavage Z-score (7.5 min) | furin cleavage Z-score (15 min) | furin cleavage Z-score (30 min)
B1 | -0.799 (inactive) | -0.776 (inactive) | -1.06 (inactive)
B2 | -0.592 (inactive) | -0.925 (inactive) | -0.313 (inactive)
B3 | -0.415 (inactive) | -0.119 (inactive) | -0.531 (inactive)
B4 | -1.5 (inactive) | -0.454 (inactive) | -2.07 (inactive)
B5 | -0.7 (inactive) | 0.651 (inactive) | -0.62 (inactive)
B6 | 0.244 (inactive) | -0.868 (inactive) | 0.3 (inactive)
B7 | -1.56 (inactive) | -1.01 (inactive) | -1.31 (inactive)
B8 | 0.733 (inactive) | -1.88 (inactive) | -0.461 (inactive)
B9 | -0.513 (inactive) | -0.258 (inactive) | 0.754 (inactive)
B10 | 7.96 (active) | 7.28 (active) | 6.41 (active)
B11 | 11.2 (active) | 9.64 (active) | 8.54 (active)
B12 | 6.16 (active) | 6.24 (active) | 6.7 (active)
B13 | 13 (active) | 13.8 (active) | 9.29 (active)
B14 | 0.199 (inactive) | -1.82 (inactive) | -0.858 (inactive)
B15 | 0.775 (inactive) | 0.374 (inactive) | -0.614 (inactive)
B16 | 2.51 | 1.08 | 0.422 (inactive)
B17 | 0.253 (inactive) | 1.69 | -0.0933 (inactive)
B18 | -0.85 (inactive) | 0.512 (inactive) | -0.407 (inactive)
B19 | -0.737 (inactive) | -0.718 (inactive) | -0.0235 (inactive)
B20 | 0.447 (inactive) | -0.385 (inactive) | 0.225 (inactive)
B21 | 11 (active) | 11.1 (active) | 9.24 (active)
B22 | 11.4 (active) | 11.2 (active) | 9.32 (active)

Sequence | furin cleavage Z-score (7.5 min) | furin cleavage Z-score (15 min) | furin cleavage Z-score (30 min)
B23 | 9.05 (active) | 11.3 (active) | 9.58 (active)
B24 | 11.5 (active) | 11.6 (active) | 9.13 (active)
B25 | 0.108 (inactive) | 1.05 | -0.447 (inactive)
B26 | -1.29 (inactive) | -4.97 (inactive) | -1.14 (inactive)
B27 | 0.518 (inactive) | -0.799 (inactive) | -0.228 (inactive)
B28 | 10 (active) | 8.16 (active) | 6.31 (active)
B29 | 1.17 | 0.258 (inactive) | 1.99
B30 | 0.58 (inactive) | -0.0246 (inactive) | 0.472 (inactive)
B31 | -0.0824 (inactive) | -0.0771 (inactive) | 0.0457 (inactive)
B32 | 2.85 | 1.03 | -0.551 (inactive)
B33 | -1.39 (inactive) | -0.337 (inactive) | -0.509 (inactive)
B34 | 4.34 (active) | 5.37 (active) | 5.78 (active)
B35 | 0.00444 (inactive) | 1.55 | 0.99 (inactive)
B36 | -0.103 (inactive) | 0.494 (inactive) | 1.89
B37 | 0.476 (inactive) | 1.53 | -0.249 (inactive)
B38 | 7.57 (active) | 8.3 (active) | 5.21 (active)
B39 | 4.17 (active) | 6.77 (active) | 5.31 (active)
B40 | -1.5 (inactive) | -0.858 (inactive) | -0.313 (inactive)
B41 | 5.11 (active) | 6.33 (active) | 5.55 (active)
B42 | 0.483 (inactive) | 1.15 | 0.164 (inactive)
B43 | -0.704 (inactive) | -0.0263 (inactive) | -0.814 (inactive)
